# Laboratory results from PubChem BioAssay AID1159580 (chemical genetic matrix, 2015).
# The campaign covered roughly 5,500 compounds. About 2,000 (36%) were called active. Another 18% or so got no clear call; they are omitted. The list shows a part of the results. A number with no mark means an inactive call. Cut-off read from the data, not from the text of the source: active = normalized growth mostly below about 0.91 (no sharp cut-off); inconclusive = no clear call, values can overlap the other calls; inactive = mostly above about 0.92.
# Test: chemical genetic growth profiling, strain panel (AID 1159580);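 note: tested at 20 µM; growth read once vehicle control cultures reached saturation at 30 °C; 1 = growth at the plate median or of vehicle wells; lower values mean less growth of the strain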
# Conditions: growth OD
compound,measurement,setting,value
COc1ccc(C(=O)CC(=O)c2ccc(C(C)(C)C)cc2)cc1,normalized growth,"S. cerevisiae deletion strains, locus YJR075W, strain HOC1, active compounds read low",0.936
same,normalized growth,"S. cerevisiae deletion strains, locus YKL009W, strain mrt4, active compounds read low",1.02
same,normalized growth,"S. cerevisiae deletion strains, locus YKL068W, active compounds read low",0.996
same,normalized growth,"S. cerevisiae deletion strains, locus YKL085W, strain MDH1 (second series), active compounds read low",0.989
same,normalized growth,"S. cerevisiae deletion strains, locus YKL085W, strain MDH1, active compounds read low",0.989
same,normalized growth,"S. cerevisiae deletion strains, locus YKL160W, strain elf1, active compounds read low",0.982
same,normalized growth,"S. cerevisiae deletion strains, locus YKL190W, strain CNB1, active compounds read low",0.986
same,normalized growth,"S. cerevisiae deletion strains, locus YKR001C, strain vps1, active compounds read low",1
same,normalized growth,"S. cerevisiae deletion strains, locus YKR026C, strain gcn3, active compounds read low",0.988
same,normalized growth,"S. cerevisiae deletion strains, locus YKR091W, strain srl3, active compounds read low",0.99
same,normalized growth,"S. cerevisiae deletion strains, locus YLL001W, strain dnm1, active compounds read low",0.998
same,normalized growth,"S. cerevisiae deletion strains, locus YLL026W, active compounds read low",0.998
same,normalized growth,"S. cerevisiae deletion strains, locus YLL041C, strain sdh2, active compounds read low",0.972
same,normalized growth,"S. cerevisiae deletion strains, locus YLR027C, strain aat2, active compounds read low",0.988
same,normalized growth,"S. cerevisiae deletion strains, locus YLR039C, strain RIC1, active compounds read low",0.884
same,normalized growth,"S. cerevisiae deletion strains, locus YLR058C, strain SHM2, active compounds read low",1.01
same,normalized growth,"S. cerevisiae deletion strains, locus YLR102C, strain apc9, active compounds read low",1
same,normalized growth,"S. cerevisiae deletion strains, locus YLR113W, strain HOG1, active compounds read low",0.969
same,normalized growth,"S. cerevisiae deletion strains, locus YLR221C, strain rsa3, active compounds read low",0.937
same,normalized growth,"S. cerevisiae deletion strains, locus YLR258W, strain gsy2, active compounds read low",0.971
same,normalized growth,"S. cerevisiae deletion strains, locus YLR262C, strain YPT6 (second series), active compounds read low",0.801 (active)
same,normalized growth,"S. cerevisiae deletion strains, locus YLR262C, strain YPT6, active compounds read low",0.903
same,normalized growth,"S. cerevisiae deletion strains, locus YLR268W, strain sec22, active compounds read low",1
same,normalized growth,"S. cerevisiae deletion strains, locus YLR320W, strain mms22, active compounds read low",0.956
same,normalized growth,"S. cerevisiae deletion strains, locus YLR330W, strain CHS5, active compounds read low",1
same,normalized growth,"S. cerevisiae deletion strains, locus YLR342W, strain FKS1 (second series), active compounds read low",1.1
same,normalized growth,"S. cerevisiae deletion strains, locus YLR342W, strain FKS1, active compounds read low",0.992
same,normalized growth,"S. cerevisiae deletion strains, locus YLR357W, strain rsc2, active compounds read low",1.03
same,normalized growth,"S. cerevisiae deletion strains, locus YLR370C, strain arc18, active compounds read low",1
same,normalized growth,"S. cerevisiae deletion strains, locus YLR371W, strain rom2, active compounds read low",1.01
same,normalized growth,"S. cerevisiae deletion strains, locus YLR384C, strain iki3, active compounds read low",1.01
same,normalized growth,"S. cerevisiae deletion strains, locus YLR418C, strain cdc73, active compounds read low",0.952
same,normalized growth,"S. cerevisiae deletion strains, locus YML016C, strain PPZ1, active compounds read low",1
same,normalized growth,"S. cerevisiae deletion strains, locus YML032C, strain rad52, active compounds read low",1
same,normalized growth,"S. cerevisiae deletion strains, locus YML120C, strain ndi1, active compounds read low",1
same,normalized growth,"S. cerevisiae deletion strains, locus YML124C, strain tub3, active compounds read low",1
same,normalized growth,"S. cerevisiae deletion strains, locus YMR058W, strain fet3, active compounds read low",0.996
same,normalized growth,"S. cerevisiae deletion strains, locus YMR078C, strain ctf18, active compounds read low",1.01
same,normalized growth,"S. cerevisiae deletion strains, locus YMR125W, strain sto1, active compounds read low",0.977
same,normalized growth,"S. cerevisiae deletion strains, locus YMR129W, active compounds read low",0.983
same,normalized growth,"S. cerevisiae deletion strains, locus YMR205C, strain PFK2, active compounds read low",0.97
same,normalized growth,"S. cerevisiae deletion strains, locus YMR223W, strain ubp8, active compounds read low",1
same,normalized growth,"S. cerevisiae deletion strains, locus YMR231W, strain pep5, active compounds read low",1.02
same,normalized growth,"S. cerevisiae deletion strains, locus YMR263W, strain SAP30, active compounds read low",0.988
same,normalized growth,"S. cerevisiae deletion strains, locus YMR307W, strain GAS1, active compounds read low",0.746
same,normalized growth,"S. cerevisiae deletion strains, locus YNL067W, strain RPL9B, active compounds read low",0.912
same,normalized growth,"S. cerevisiae deletion strains, locus YNL071W, strain lat1, active compounds read low",0.998
same,normalized growth,"S. cerevisiae deletion strains, locus YNL128W, strain TEP1, active compounds read low",0.98
same,normalized growth,"S. cerevisiae deletion strains, locus YNL153C, strain GIM3, active compounds read low",0.996
same,normalized growth,"S. cerevisiae deletion strains, locus YNL183C, strain NPR1, active compounds read low",0.958
same,normalized growth,"S. cerevisiae deletion strains, locus YNL209W, strain ssb2, active compounds read low",1.02
same,normalized growth,"S. cerevisiae deletion strains, locus YNL233W, strain BNI4, active compounds read low",0.995
same,normalized growth,"S. cerevisiae deletion strains, locus YNL248C, strain rpa49, active compounds read low",0.963
same,normalized growth,"S. cerevisiae deletion strains, locus YNL250W, strain rad50, active compounds read low",0.993
same,normalized growth,"S. cerevisiae deletion strains, locus YNL271C, strain bni1, active compounds read low",1
same,normalized growth,"S. cerevisiae deletion strains, locus YNL298W, strain CLA4, active compounds read low",1.02
same,normalized growth,"S. cerevisiae deletion strains, locus YNL307C, strain MCK1, active compounds read low",1.01
same,normalized growth,"S. cerevisiae deletion strains, locus YNL322C, strain KRE1 (second series), active compounds read low",1.01
same,normalized growth,"S. cerevisiae deletion strains, locus YNL322C, strain KRE1, active compounds read low",0.994
same,normalized growth,"S. cerevisiae deletion strains, locus YNR049C, strain mso1, active compounds read low",0.987
same,normalized growth,"S. cerevisiae deletion strains, locus YNR052C, strain pop2, active compounds read low",1.01
same,normalized growth,"S. cerevisiae deletion strains, locus YOL006C, strain TOP1, active compounds read low",0.82
same,normalized growth,"S. cerevisiae deletion strains, locus YOL012C, strain htz1",1.06
same,normalized growth,"S. cerevisiae deletion strains, locus YOL147C, strain pex11, active compounds read low",1
same,normalized growth,"S. cerevisiae deletion strains, locus YOR001W, strain rrp6, active compounds read low",0.979
same,normalized growth,"S. cerevisiae deletion strains, locus YOR061W, strain CKA2, active compounds read low",1
same,normalized growth,"S. cerevisiae deletion strains, locus YOR069W, strain VPS5, active compounds read low",1
same,normalized growth,"S. cerevisiae deletion strains, locus YOR070C, strain gyp1, active compounds read low",0.986
same,normalized growth,"S. cerevisiae deletion strains, locus YOR080W, strain dia2, active compounds read low",1.01
same,normalized growth,"S. cerevisiae deletion strains, locus YOR083W, strain WHI5, active compounds read low",0.98
same,normalized growth,"S. cerevisiae deletion strains, locus YOR106W, strain vam3, active compounds read low",0.904
same,normalized growth,"S. cerevisiae deletion strains, locus YOR136W, strain idh2, active compounds read low",0.99
same,normalized growth,"S. cerevisiae deletion strains, locus YOR144C, strain elg1, active compounds read low",1
same,normalized growth,"S. cerevisiae deletion strains, locus YOR184W, strain ser1, active compounds read low",0.955
same,normalized growth,"S. cerevisiae deletion strains, locus YOR231W, strain MKK1, active compounds read low",1.01
same,normalized growth,"S. cerevisiae deletion strains, locus YOR265W, strain rbl2, active compounds read low",0.998
same,normalized growth,"S. cerevisiae deletion strains, locus YOR270C, strain vph1, active compounds read low",0.827
same,normalized growth,"S. cerevisiae deletion strains, locus YOR290C, strain snf2, active compounds read low",0.991
same,normalized growth,"S. cerevisiae deletion strains, locus YOR316C, strain cot1, active compounds read low",1
same,normalized growth,"S. cerevisiae deletion strains, locus YPL051W, strain arl3, active compounds read low",0.992
same,normalized growth,"S. cerevisiae deletion strains, locus YPL055C, strain LGE1, active compounds read low",0.88
same,normalized growth,"S. cerevisiae deletion strains, locus YPL078C, strain atp4, active compounds read low",0.998
same,normalized growth,"S. cerevisiae deletion strains, locus YPL106C, strain sse1, active compounds read low",1
same,normalized growth,"S. cerevisiae deletion strains, locus YPL240C, strain hsp82, active compounds read low",0.995
same,normalized growth,"S. cerevisiae deletion strains, locus YPL241C, strain CIN2, active compounds read low",0.988
same,normalized growth,"S. cerevisiae deletion strains, locus YPL256C, strain CLN2, active compounds read low",1
same,normalized growth,"S. cerevisiae deletion strains, locus YPR119W, strain clb2, active compounds read low",0.998
same,normalized growth,"S. cerevisiae deletion strains, locus YPR141C, strain kar3, active compounds read low",0.996
same,normalized growth,"S. cerevisiae deletion strains, locus YPR163C, strain tif3, active compounds read low",1.01
same,normalized growth,"S. cerevisiae deletion strains, locus YPR167C, strain met16, active compounds read low",1
same,normalized growth,"S. cerevisiae deletion strains, strain wtn01, active compounds read low",0.996
same,normalized growth,"S. cerevisiae strains, strain wild type, active compounds read low",0.975
